Assay outcomes as filed in PubChem.
LGR2 antag – inhibitors of bursicon-induced LGR2 CRE-luciferase signal, primary screen, cell-based, HEK293, CRE-luciferase reporter, bursicon stimulation; Drosophila bursicon receptor LGR2 (rickets); bursicon-stimulated, 4 h; inhibition, % at 9.99 µM; actives 0.35% (n = 380,000); AID 720647, 2013;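 active = drop in luminescence signal, shown as inhibition above about 50% in the replicate tests, limit read from the data, passing the limit was not always enough; inconclusive = probably only some replicates passing the limit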;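 also: agonist challenge used bursicon conditioned medium at about half maximal strength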
Shn3 3UTR inh – reduction of Shn3 3'UTR firefly luciferase signal, primary screen, Schnurri-3 inhibitor project, cell-based, Clone20 osteoblasts, set 2; Clone20 osteoblast Shn3 3'UTR firefly luciferase, 24 h; inhibition, % at 12.5 µM; actives 0.52% (n = 360,000); AID 588674, 2011;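 active = mean inhibition of at least 75% with every replicate also reaching 75%; inconclusive = mean inhibition at least 75% but some replicate below; inactive = mean inhibition below 75%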;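 also: 0% = median of neutral control wells and 100% = pilot-screen positive control compound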
EBV LMP1 NFkB – EBV LMP1-driven NF-kappaB luciferase reporter inhibitors, primary screen, cell-based, luminescence, single point; LMP1-induced NF-kappaB luciferase reporter cells; inhibition, % at 12.5 µM; actives 0.69% (n = 350,000); AID 504558, 2011; in the data active = inhibition above about 41%; inconclusive = no clear call, values can overlap the other calls;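 also: 0% = neutral control wells and 100% = reference inhibitor control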
PAX8 inh HTS – inhibitors of PAX8-driven TPO luciferase reporter, primary screen, RMG-I cells, single concentration; SteadyGlo, 24 h; inhibition, % at 12.6 µM; actives 1.2% (n = 360,000); AID 652154, 2013;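 active = mean replicate inhibition at least 60% with every replicate also reaching 60%; inconclusive = only one of the two criteria is met; inactive = mean below 60% and not all replicates reaching 60%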;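 also: luciferase light reporting Pax8 driven TPO promoter activity; plate controls were median of neutral control wells for no effect and mitoxantrone controls for full effect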
MITF TRPM1 inh – inhibitors of MITF-dependent TRPM1 promoter reporter, primary screen, cell-based, SK-MEL-5, single point, luciferase; SK-MEL-5 TRPM1 promoter luciferase, 24 h; inhibition, % at 12.5 µM; actives 0.83% (n = 330,000);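 active = mean inhibition across replicates of 60% or more, whatever share of single replicates reaches that level; inconclusive = some that reach 60%, reason not given; inactive = mean inhibition across replicates below 60%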
EWS-Fli block – EWS/Fli-driven NR0B1 reporter inhibitors, primary screen, A673 cells, NR0B1 luciferase, luminescence, MLPCN library; viability-normalised; inhibition, % at 12.6 µM; actives 0.67% (n = 350,000); AID 651661, 2012;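 active = mean inhibition of at least 50% after viability correction, with every replicate also passing that limit; inconclusive = mean reaches 50% but only one of two replicates passes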;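 also: firefly luciferase signal divided by Alamar Blue viability fluorescence both relative to DMSO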
The depositor's hits bear a star; ? = inconclusive; nt = not tested or not shown; ! = a repeat was not active. This is a sample that favours compounds with a hit; in the whole collection about 2.2% have one here.

SMILES	LGR2 antag	Shn3 3UTR inh	EBV LMP1 NFkB	PAX8 inh HTS	MITF TRPM1 inh	EWS-Fli block
COc1ccc(/C=C2\Sc3ccc(C(=O)N4CCN(Cc5ccccc5)CC4)cc3N(C)C2=O)cc1OC	18.0	64.8	28.6	77.2*	59.7	34.0
Cc1ccc(/C=N/NC(=O)c2ccccn2)o1	-34.7	-49.5	-9.6	120.2*	-15.5	-49.4
Cc1ccc(Nc2c(-c3ccccn3)nc3cc(C)ccn23)cc1	29.8	94.9*	?	57.6	64.1*	43.2
Cc1ccc(S(=O)(=O)Nc2ccc3c(c2)CC(=O)N([C@@H](C)CO)C[C@@H](C)[C@@H](CN(C)Cc2ccc(C(F)(F)F)cc2)O3)cc1	1.2	nt	nt	62.0*	nt	23.5
Cc1ccc(S(=O)(=O)N[C@H]2C=C[C@H](CC(=O)NCCCN(C)C)O[C@H]2CO)cc1	-10.3	nt	nt	-2.2	nt	-6.7
CCCCCc1c(-c2ccccc2OC)ncn1CCc1ccccc1OC	?	nt	nt	99.4*	nt	43.0
Nc1c(Cl)ncnc1N/N=C/c1ccc2ccccc2n1	-19.8	74.6	26.8	1.5	30.8	-8.2
CCCC#Cc1ccc2c(c1)O[C@H](CN(C)Cc1ccccc1)[C@@H](C)CN([C@H](C)CO)S2(=O)=O	2.9	nt	nt	80.2*	nt	20.9
COc1ccc(OC)c(NC(=O)COC(=O)c2c3c(nc4ccccc24)CCCC3)c1	70.6*	90.0*	31.3	nt	-11.0	17.1
COc1ccc2c3c(n(C)c2c1)[C@H](CO)N(Cc1ccccc1Cl)CC31CCN(C(C)=O)CC1	0.9	nt	nt	13.2	nt	3.1
C[C@H](NC(=O)c1ccco1)C(=O)Nc1cccc([N+](=O)[O-])c1	8.8	3.7	4.2	100.5*	1.0	-5.6
Cc1ccc(-n2c(-c3ccc(Br)cc3)c[n+]3c2CCc2ccc4cccnc4c2-3)cc1	32.1	91.1*	35.6	nt	97.7*	nt
C[C@@H]1CN([C@H](C)CO)S(=O)(=O)c2ccc(-c3ccc(C(=O)N(C)C)cc3)cc2O[C@H]1CN(C)Cc1ccccc1C(=O)O	-7.7	nt	nt	nt	nt	0.4
C[C@H]1CN([C@@H](C)CO)C(=O)c2cc(C#CC(C)(C)O)cnc2O[C@@H]1CN(C)Cc1cccc(F)c1	-6.9	nt	nt	-0.3	nt	0.8
O=C(N[C@@H]1CC[C@H](CCNS(=O)(=O)c2ccccc2)O[C@@H]1CO)c1cccnc1	24.1	nt	nt	-15.2	nt	2.9
CC(=O)N(c1ccc(Cl)cc1)c1cn(C(C)=O)c2ccccc12	8.9	-4.7	2.2	12.7	3.1	5.6
O=C(C[C@H]1C[C@@H]2c3cc(NC(=O)CC4CC4)ccc3O[C@@H]2[C@@H](CO)O1)NCc1cccnc1	-5.2	nt	nt	nt	nt	-2.2
O=C(O)/C=C/c1ccc(Cn2ccnc2)cc1	13.5	-5.7	59.5*!	-31.3	0.1	-6.8
COc1ccc(F)cc1-c1cc(NC=O)c2ncc(-c3cc(OC)c(OC)c(OC)c3)n2c1	20.4	16.9	nt	90.1*	nt	60.2*
Cc1ccc(-c2nnc(NCc3nc4ccccc4[nH]3)c3ccccc23)cc1S(=O)(=O)N1CCOCC1	nt	0.3	1.7	nt	29.8	nt
CO[C@H]1CN(C)C(=O)c2cc(NC(=O)Cc3ccccc3)ccc2OC[C@@H](C)N(C(C)=O)C[C@H]1C	-0.2	nt	nt	-8.4	nt	5.1
CCOC(=O)c1cnc(-n2nc(C)cc2C)nc1Nc1ccc(C)cc1	nt	27.9	21.8	nt	0.6	nt
CCOc1cc(/C=N/O)ccc1OCc1ccc([N+](=O)[O-])cc1	-4.2	-6.3	-8.7	-34.9	-27.0	0.8
Cc1ccc(N=Cc2cc(Cl)cc(Cl)c2O)nc1	nt	2.8	-7.2	21.5	2.5	0.6
O=C(c1cc(-c2ccc(Cl)cc2Cl)on1)N1CCCC1	75.1*	0.6	5.0	-47.7	-6.8	55.0*
